These results are taken from PubChem BioAssay (EPA / NIEHS).

“And” between values parts separate entries of the source, which are not always exact repeats. Equal entries are not always repeated. Results filed as inconclusive are left out. The source holds several records for some structures; these can differ, active in one and inactive in another. The source made the active and inactive calls. Rule for the calls, unless noted: active = hit-call score of the fitted dose curve at least 0.9, where 1 is the maximum; inactive = score below 0.9.

For experiment [1], the target named is human Retinoic Acid Receptor gamma (RARg), RARG (gene 5916) (UniProt P13631). Nature of the experiment: ATG_RARg_TRANS: Attagene TRANS-FACTORIAL HepG2 Assay for human Retinoic Acid Receptor gamma (RARg) (AID 2283009; active = hit-call score of the fitted dose curve at least 0.9, where 1 is the maximum). The method in brief:
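HepG2 transiently transfected with GAL4-UAS reporter units and chimeric NR-Gal4 constructs; 24 h compound exposure. Reporter mRNA quantified by RT-PCR, FAM labeling, HpaI digestion and capillary electrophoresis; gain-of-signal versus DMSO.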

Experiment [2] has as its target human RAR-related Orphan Receptor gamma (RORg), RORC (gene 6097) (UniProt P51449). Nature of the experiment: ATG_RORg_TRANS: Attagene TRANS-FACTORIAL HepG2 Assay for human RAR-related Orphan Receptor gamma (RORg) (AID 2283011; active = hit-call score of the fitted dose curve at least 0.9, where 1 is the maximum). A digest of the protocol:
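Transient MRTU transfection of HepG2 (TRANS format, exogenous NR-Gal4 chimera). 24 h dosing. Total RNA → oligo(dT) RT → PCR → 6-FAM labelling → HpaI cut → CE. Gain vs DMSO.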

Experiment [3] concerns the target Retinoic acid receptor RXR-alpha (Homo sapiens) (UniProt P19793). Nature of the experiment: ATG_RXRa_TRANS: Attagene TRANS-FACTORIAL HepG2 Assay for human Retinoid X Receptor alpha (RXRa) (AID 2283012; active = hit-call score of the fitted dose curve at least 0.9, where 1 is the maximum). A digest of the protocol: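 HepG2 cells transiently transfected with GAL4-UAS reporter units and chimeric RXRa-Gal4 protein, treated 24 h. Reporter mRNA measured by RT-PCR, fluorescent labelling, HpaI digestion and capillary electrophoresis. Induction fitted against DMSO.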

In experiment [4] the target is human Retinoid X Receptor beta (RXRb), RXRB (gene 6257) (UniProt P28702). Nature of the experiment: ATG_RXRb_TRANS: Attagene TRANS-FACTORIAL HepG2 Assay for human Retinoid X Receptor beta (RXRb) (AID 2283013; active = hit-call score of the fitted dose curve at least 0.9, where 1 is the maximum). A digest of the protocol:
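HepG2 cells were transiently transfected with multiplexed GAL4-UAS reporters and a chimeric RXRb-Gal4 construct, then exposed for 24 h. Reporter mRNA was quantified by RT-PCR, FAM labeling, HpaI digestion and capillary electrophoresis; gain of signal was scored against DMSO.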

Experiment [5] addresses human Thyroid Receptor alpha (THRa1), THRA (gene 7067) (UniProt P10827). Nature of the experiment: ATG_THRa1_TRANS: Attagene TRANS-FACTORIAL HepG2 Assay for human Thyroid Receptor alpha (THRa1) (AID 2283014; active = hit-call score of the fitted dose curve at least 0.9, where 1 is the maximum). The method in brief:
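Transient HepG2 transfection, NR-Gal4 chimera driving GAL4-UAS reporters; 24 h compound exposure; total RNA, oligo(dT) RT, PCR, fluorescent primer extension, capillary electrophoresis. Upward direction vs DMSO control.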

Read-out in experiment [6]: E-selectin (Homo sapiens) (UniProt P16581)
Nature of the experiment: BSK_3C_Eselectin: BioMAP Diversity Plus: 3C Assay for Eselectin Biomarker Activity (AID 2283015).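 For outcome: cell surface E-selectin protein quantified by ELISA 24 h after dosing.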 As to conditions: primary human endothelial cells (HUVEC); actives raise or lower the signal. The method in brief: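 HUVEC, 3C stimulation; compound exposure 24 h; E-selectin by ELISA; gain- or loss-of-signal fitted bidirectionally vs DMSO baseline.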

Read-out in experiment [7]: Interleukin-1 alpha (IL1a), IL1A (gene 3552)
Nature of the experiment: BSK_BE3C_IL1a: BioMAP Diversity Plus: BE3C Assay for Interleukin-1 alpha (IL1a) Biomarker Activity (AID 2283016). Conditions: primary human bronchial epithelial cells; actives raise or lower the signal. A digest of the protocol:
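Human primary bronchial epithelial cells, 24 h chemical exposure; IL-1a quantified by ELISA, fitted bidirectionally against DMSO. Cytotoxicity assessed in parallel by SRB total-protein staining at the time of measurement.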

Read-out in experiment [8]: Monocyte Chemoattractant Protein-1 (MCP1), CCL2 (gene 6347)
Nature of the experiment: BSK_3C_MCP1: BioMAP Diversity Plus: 3C Assay for Monocyte Chemoattractant Protein-1 (MCP1) Biomarker Activity (AID 2283017). As to conditions: primary human endothelial cells (HUVEC); actives raise or lower the signal. A digest of the protocol: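 HUVEC, 3C system; 24 h chemical exposure; MCP-1 by ELISA; bidirectional curve fit vs DMSO baseline.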

Read-out in experiment [9]: Monocyte Chemoattractant Protein-1 (MCP1), CCL2 (gene 6347)
Nature of the experiment: BSK_4H_MCP1: BioMAP Diversity Plus: 4H Assay for Monocyte Chemoattractant Protein-1 (MCP1) Biomarker Activity (AID 2283018). As to conditions: primary human endothelial cells (HUVEC); actives raise or lower the signal. A digest of the protocol:
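Human umbilical vein endothelial cells (4H system) exposed to chemicals for 24 h in 96-well format. MCP-1 measured by ELISA; bidirectional fitting against DMSO, with SRB total-protein staining in parallel cultures for cytotoxicity.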

Read-out in experiment [10]: Human Leukocyte Antigen - DR isotype (HLADR), HLA-DRA (gene 3122)
The experiment in a line: BSK_3C_HLADR: BioMAP Diversity Plus: 3C Assay for Human Leukocyte Antigen - DR isotype (HLADR) Biomarker Activity (AID 2283019).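 For outcome: ELISA of cell-surface HLA-DR on HUVEC 24 h after dosing.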 Conditions: primary human endothelial cells (HUVEC); actives raise or lower the signal. The method in brief: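 HUVEC, 3C stimulation, 24 h post-dose; HLA-DR by ELISA; bidirectional curve fit vs DMSO baseline; gain or loss of signal scored.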

Read-out in experiment [11]: Interleukin-8 (IL8), CXCL8 (gene 3576)
Nature of the experiment: BSK_3C_IL8: BioMAP Diversity Plus: 3C Assay for Interleukin-8 (IL8) Biomarker Activity (AID 2283020). As to conditions: primary human endothelial cells (HUVEC); actives raise or lower the signal. A digest of the protocol: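 Primary human umbilical vein endothelial cells were dosed for 24 h. IL-8 was quantified by ELISA and fitted bidirectionally against DMSO. Cytotoxicity was assessed in parallel cultures by SRB staining at 560 nm.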

Read-out in experiment [12]: Monokine induced gamma interferon (MIG), CXCL9 (gene 4283)
The experiment in a line: BSK_3C_MIG: BioMAP Diversity Plus: 3C Assay for Monokine induced gamma interferon (MIG) Biomarker Activity (AID 2283021).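 For AC50: MIG protein level measured by immunoassay in the treated endothelial cultures.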 Conditions: primary human endothelial cells (HUVEC); actives raise or lower the signal. The method in brief: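 HUVEC primary endothelial cultures dosed with chemical; MIG quantified by ELISA at 24 h. Data fitted bidirectionally against DMSO control, with parallel SRB total-protein staining for cytotoxicity.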

The nature of experiment [13]: BSK_3C_SRB: Viability Assessment in the BioMAP Diversity Plus: 3C Assay (AID 2283023).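 Note: fitted both ways against DMSO so a hit may be signal rise or drop.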 Conditions: primary human endothelial cells (HUVEC). A digest of the protocol:
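HUVEC, 24 h post-dose; 10% TCA fix, 0.1% SRB stain, A560 nm. Bidirectional curve fit vs DMSO negative control.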

Read-out in experiment [14]: Matrix Metallopeptidase 1 (MMP1), MMP1 (gene 4312)
The experiment in a line: BSK_BE3C_MMP1: BioMAP Diversity Plus: BE3C Assay for Matrix Metallopeptidase 1 (MMP1) Biomarker Activity (AID 2283024). Conditions: primary human bronchial epithelial cells; actives raise or lower the signal. A digest of the protocol: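 Human primary bronchial epithelial cells (BE3C system) dosed for 24 h; MMP-1 quantified by ELISA. Bidirectional fit against DMSO; cytotoxicity tracked in parallel cultures by SRB total-protein staining.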

The nature of experiment [15]: BSK_3C_Vis: BioMAP Diversity Plus: 3C Assay for Morphology Visualization (AID 2283025).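 Note: light microscopy image of cell morphology used as background control; fitted both ways so gain or loss versus DMSO counts.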 As to conditions: primary human endothelial cells (HUVEC). A digest of the protocol:
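Human umbilical vein endothelial cell morphology was inspected by light microscopy 24 h after chemical dosing; scored bidirectionally relative to DMSO.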

A short description of experiment [16]: BSK_4H_SRB: Viability Assessment in the BioMAP Diversity Plus: 4H Assay (AID 2283027).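 For AC50: curves fitted both ways versus DMSO so AC50 may be loss or gain.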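 Note: cells exposed to compound for 24 h before staining.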 Conditions: primary human endothelial cells (HUVEC). A digest of the protocol:
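Human umbilical vein endothelial cells, 24 h after chemical dosing; total protein measured by 0.1% sulforhodamine B staining after 10% TCA fixation, read at 560 nm. Bidirectional fitting against DMSO.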

Experiment [17] can be described thus: BSK_BE3C_SRB: Viability Assessment in the BioMAP Diversity Plus: BE3C Assay (AID 2283028).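 Note: fitted both ways so AC50 may mark signal gain or loss versus DMSO.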 Conditions: primary human bronchial epithelial cells. A digest of the protocol: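 Primary human bronchial epithelium; chemical dosing, 24 h; 10% TCA fix, 0.1% SRB stain, A560; bidirectional fit vs DMSO baseline.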
In experiment [18] the target is human Vitamin D Receptor (VDR), VDR (gene 7421) (UniProt P11473). Nature of the experiment: ATG_VDR_TRANS: Attagene TRANS-FACTORIAL HepG2 Assay for human Vitamin D Receptor (VDR) (AID 2283022; active = hit-call score of the fitted dose curve at least 0.9, where 1 is the maximum). The method in brief:
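RT-PCR/capillary electrophoresis read-out of reporter mRNA induction in transiently transfected HepG2; 24 h dosing; chimeric NR-Gal4 (TRANS format); gain-of-signal fit against DMSO baseline.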

The target of experiment [19] is human RAR-related Orphan Receptor beta (RORb), RORB (gene 6096) (UniProt Q92753). Nature of the experiment: ATG_RORb_TRANS: Attagene TRANS-FACTORIAL HepG2 Assay for human RAR-related Orphan Receptor beta (RORb) (AID 2283010; active = hit-call score of the fitted dose curve at least 0.9, where 1 is the maximum). The method in brief: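 HepG2 cells transiently transfected with GAL4-UAS reporter units expressing chimeric NR-Gal4 protein; reporter mRNA measured 24 h after dosing by RT-PCR, 6-FAM labelling and capillary electrophoresis. Gain-of-signal fitted relative to DMSO baseline.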
Sequence of human RAR-related Orphan Receptor beta (RORb), RORB (gene 6096) (Q92753 whole entry, looked up, the tested form may be a part): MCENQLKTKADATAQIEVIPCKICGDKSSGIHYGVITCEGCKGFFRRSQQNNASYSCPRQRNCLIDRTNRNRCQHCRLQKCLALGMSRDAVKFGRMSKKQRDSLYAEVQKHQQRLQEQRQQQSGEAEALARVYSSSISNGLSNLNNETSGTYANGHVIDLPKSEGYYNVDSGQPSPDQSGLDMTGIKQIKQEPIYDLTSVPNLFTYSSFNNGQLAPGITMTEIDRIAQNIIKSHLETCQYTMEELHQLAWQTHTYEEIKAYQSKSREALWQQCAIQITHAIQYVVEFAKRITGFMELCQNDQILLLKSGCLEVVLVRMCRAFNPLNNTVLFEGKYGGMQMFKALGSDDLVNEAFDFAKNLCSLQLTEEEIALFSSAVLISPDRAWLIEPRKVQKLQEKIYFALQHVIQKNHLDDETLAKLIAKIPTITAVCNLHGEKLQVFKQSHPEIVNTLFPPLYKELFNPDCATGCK

Sequence of human Retinoid X Receptor beta (RXRb), RXRB (gene 6257) (P28702 whole entry, looked up, the tested form may be a part): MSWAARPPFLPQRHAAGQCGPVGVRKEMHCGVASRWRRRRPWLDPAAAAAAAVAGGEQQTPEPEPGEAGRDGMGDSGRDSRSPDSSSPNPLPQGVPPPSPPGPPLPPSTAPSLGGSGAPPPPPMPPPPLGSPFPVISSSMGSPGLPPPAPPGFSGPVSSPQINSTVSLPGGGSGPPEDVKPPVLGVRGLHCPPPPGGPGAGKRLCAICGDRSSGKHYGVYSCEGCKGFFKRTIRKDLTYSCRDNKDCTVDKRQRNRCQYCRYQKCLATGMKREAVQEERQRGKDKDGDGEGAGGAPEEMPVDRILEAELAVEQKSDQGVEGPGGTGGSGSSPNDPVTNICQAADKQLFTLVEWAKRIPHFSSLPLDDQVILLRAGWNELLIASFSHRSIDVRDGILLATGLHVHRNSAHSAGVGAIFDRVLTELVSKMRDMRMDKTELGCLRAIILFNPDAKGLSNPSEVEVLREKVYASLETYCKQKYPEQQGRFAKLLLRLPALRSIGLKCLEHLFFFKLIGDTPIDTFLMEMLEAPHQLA
Sequence of E-selectin (Homo sapiens) (P16581 whole entry, looked up): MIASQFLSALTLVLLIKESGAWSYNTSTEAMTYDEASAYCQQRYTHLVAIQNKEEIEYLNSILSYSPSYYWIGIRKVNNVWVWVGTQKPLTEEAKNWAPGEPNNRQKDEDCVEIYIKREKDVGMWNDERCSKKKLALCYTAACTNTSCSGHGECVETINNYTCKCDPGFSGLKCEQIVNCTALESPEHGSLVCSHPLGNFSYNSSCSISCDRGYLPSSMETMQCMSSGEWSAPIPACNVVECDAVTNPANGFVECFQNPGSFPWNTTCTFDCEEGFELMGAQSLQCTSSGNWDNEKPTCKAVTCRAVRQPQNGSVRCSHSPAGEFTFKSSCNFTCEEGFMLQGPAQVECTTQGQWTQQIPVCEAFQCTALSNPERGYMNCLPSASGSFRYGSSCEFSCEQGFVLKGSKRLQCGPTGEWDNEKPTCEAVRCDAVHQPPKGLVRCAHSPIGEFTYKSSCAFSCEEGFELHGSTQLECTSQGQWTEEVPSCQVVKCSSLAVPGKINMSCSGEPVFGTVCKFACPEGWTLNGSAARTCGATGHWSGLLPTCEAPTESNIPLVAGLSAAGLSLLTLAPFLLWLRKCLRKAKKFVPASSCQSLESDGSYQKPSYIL
Sequence of human Retinoic Acid Receptor gamma (RARg), RARG (gene 5916) (P13631 whole entry, looked up, the tested form may be a part): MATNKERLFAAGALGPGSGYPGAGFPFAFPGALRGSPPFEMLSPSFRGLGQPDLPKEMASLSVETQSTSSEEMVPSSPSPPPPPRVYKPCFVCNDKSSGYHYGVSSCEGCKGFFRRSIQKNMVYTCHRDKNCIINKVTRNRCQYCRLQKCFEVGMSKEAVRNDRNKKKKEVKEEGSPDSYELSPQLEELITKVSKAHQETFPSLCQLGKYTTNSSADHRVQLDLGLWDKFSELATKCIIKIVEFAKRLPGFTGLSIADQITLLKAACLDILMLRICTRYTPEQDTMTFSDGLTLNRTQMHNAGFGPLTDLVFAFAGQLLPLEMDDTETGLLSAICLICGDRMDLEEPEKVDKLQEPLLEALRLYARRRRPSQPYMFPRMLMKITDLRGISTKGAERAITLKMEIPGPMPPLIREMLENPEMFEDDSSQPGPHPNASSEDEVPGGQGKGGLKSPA
Sequence of Retinoic acid receptor RXR-alpha (Homo sapiens) (P19793 whole entry, looked up, the tested form may be a part): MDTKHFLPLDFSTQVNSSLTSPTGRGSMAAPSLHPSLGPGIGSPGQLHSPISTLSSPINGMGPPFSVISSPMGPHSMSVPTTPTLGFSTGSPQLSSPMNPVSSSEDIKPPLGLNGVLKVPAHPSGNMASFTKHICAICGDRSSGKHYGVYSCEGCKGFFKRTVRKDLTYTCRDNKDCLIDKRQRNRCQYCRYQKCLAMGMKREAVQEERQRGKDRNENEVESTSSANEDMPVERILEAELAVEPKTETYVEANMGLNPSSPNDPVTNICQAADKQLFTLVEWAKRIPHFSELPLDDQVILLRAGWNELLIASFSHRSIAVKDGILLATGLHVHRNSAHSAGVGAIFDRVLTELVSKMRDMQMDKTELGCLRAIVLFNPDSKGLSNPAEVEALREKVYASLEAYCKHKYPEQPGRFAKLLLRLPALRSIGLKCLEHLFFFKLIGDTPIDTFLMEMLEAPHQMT
Sequence of human RAR-related Orphan Receptor gamma (RORg), RORC (gene 6097) (P51449 whole entry, looked up, the tested form may be a part): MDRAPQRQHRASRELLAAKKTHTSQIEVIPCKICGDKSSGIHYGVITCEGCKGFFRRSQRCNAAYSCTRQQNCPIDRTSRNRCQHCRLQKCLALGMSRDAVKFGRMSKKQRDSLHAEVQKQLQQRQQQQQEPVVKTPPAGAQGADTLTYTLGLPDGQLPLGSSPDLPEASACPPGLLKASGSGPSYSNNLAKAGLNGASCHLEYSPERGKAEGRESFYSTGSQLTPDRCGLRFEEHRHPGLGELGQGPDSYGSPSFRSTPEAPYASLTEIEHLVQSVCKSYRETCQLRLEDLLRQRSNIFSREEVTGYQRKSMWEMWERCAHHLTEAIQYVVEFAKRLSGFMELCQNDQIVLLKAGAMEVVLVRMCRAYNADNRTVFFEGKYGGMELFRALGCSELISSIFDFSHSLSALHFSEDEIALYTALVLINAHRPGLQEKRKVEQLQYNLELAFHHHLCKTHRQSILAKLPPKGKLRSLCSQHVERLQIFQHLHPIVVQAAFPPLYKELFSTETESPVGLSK
Sequence of human Vitamin D Receptor (VDR), VDR (gene 7421) (P11473 whole entry, looked up, the tested form may be a part): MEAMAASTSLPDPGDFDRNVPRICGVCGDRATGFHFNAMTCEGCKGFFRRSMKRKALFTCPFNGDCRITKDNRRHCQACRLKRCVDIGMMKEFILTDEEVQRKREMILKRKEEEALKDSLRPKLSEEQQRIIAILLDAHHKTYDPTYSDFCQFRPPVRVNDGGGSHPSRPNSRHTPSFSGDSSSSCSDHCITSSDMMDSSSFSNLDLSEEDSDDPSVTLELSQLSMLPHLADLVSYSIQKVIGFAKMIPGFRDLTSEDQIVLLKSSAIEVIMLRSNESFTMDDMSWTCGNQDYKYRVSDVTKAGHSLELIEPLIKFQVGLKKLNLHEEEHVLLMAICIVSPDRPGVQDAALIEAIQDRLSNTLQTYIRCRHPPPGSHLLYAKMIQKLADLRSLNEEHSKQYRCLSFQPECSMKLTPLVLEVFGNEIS
Sequence of human Thyroid Receptor alpha (THRa1), THRA (gene 7067) (P10827 whole entry, looked up, the tested form may be a part): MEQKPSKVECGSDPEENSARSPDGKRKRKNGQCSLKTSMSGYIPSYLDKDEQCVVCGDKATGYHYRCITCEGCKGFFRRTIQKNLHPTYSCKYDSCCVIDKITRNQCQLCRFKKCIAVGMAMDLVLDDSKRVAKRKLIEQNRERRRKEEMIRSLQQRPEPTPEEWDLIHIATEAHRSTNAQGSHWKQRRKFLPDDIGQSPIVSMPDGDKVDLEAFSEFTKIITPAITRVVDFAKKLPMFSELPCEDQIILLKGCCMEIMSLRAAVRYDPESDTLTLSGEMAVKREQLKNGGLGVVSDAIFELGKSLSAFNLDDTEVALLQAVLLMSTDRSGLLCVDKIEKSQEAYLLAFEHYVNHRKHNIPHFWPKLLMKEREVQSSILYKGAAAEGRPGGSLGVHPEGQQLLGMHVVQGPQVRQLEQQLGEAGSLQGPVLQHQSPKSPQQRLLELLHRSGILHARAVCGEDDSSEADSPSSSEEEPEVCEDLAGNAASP

By AC50 is commonly meant the concentration giving half of the maximal activity seen. `ClC(Cl)=C(Cl)C(Cl)=C(Cl)Cl`: the compound was called inactive in [1], in [2], in experiment [3], in [4] and in [5]. For the same compound, the AC50 in experiment [6] was 14.5 µM (active); in [7], 36.7 µM (active); in experiment [8], 31.4 µM (active); in experiment [9] it was 31.6 µM (active); in experiment [10] it was 29.8 µM (active); in experiment [11] it was 32.4 µM (active). In addition, the AC50 was 36.5 µM (active) in experiment [12]; 34.4 µM (active) in experiment [13]; 20 µM (active) in experiment [14]; 37.5 µM (active) in [15]; 34.2 µM (active) in experiment [16]; 31.2 µM (active) in experiment [17].
As to `CCC(C)c1cccc(C(C)CC)c1O` (stereo not drawn), the compound was classed as inactive in [1], in experiment [2], in experiment [3] and in [18]. Besides, in [4], the AC50 was 26.3 µM (active).
Take `O=C(O)C(F)(F)C(F)(F)C(F)(F)C(F)(F)C(F)(F)C(F)(F)C(F)(F)C(F)(F)C(F)(F)C(F)(F)F`: the call in [1], in experiment [19], in experiment [2], in [3], in experiment [4] and in experiment [5] was inactive. In addition, the result in [6], in [9], in experiment [10], in experiment [11], in experiment [12] and in experiment [18] was inactive. Further, the outcome in [13] and in experiment [16] was inactive. The AC50 in [4] was 13.5 µM (active); in [6], 30.5 µM (active); in [7], 25.3 µM (active) and 5.25 µM (active) and 5.23 µM (active); in [9] it was 32.3 µM (active); in experiment [10], 29.7 µM (active); in experiment [11], 29 µM (active). Further, the AC50 in experiment [12] was 35.3 µM (active); in experiment [13], 29.4 µM (active); in experiment [14], 29.3 µM (active) and 5.53 µM (active) and 5.54 µM (active); in experiment [15] it was 37.8 µM (active); in [16], 31.8 µM (active); in [17], 25.5 µM (active) and 2.72 µM (active) and 4.77 µM (active).
